Compound activity from PubChem.
Sampled rows, rich in hits. Any-hit rate of the full collection: about 8.1%.
KB-V1 MDR tox: qHTS assay for MDR1-selective chemotherapeutics: Primary screen using the drug-selected MDR subline cells KB-V1. KB-V1 MDR cells viability, CellTiter-Glo, 72 h. Potency, µM (doses to about 46.1 µM), most hits filed as cytotoxic. 3.4% of 400,000 active. AID 1347076, 2019; also: nearly all actives have a fitted effect of over 60% in size
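Readout: CellTiter-Glo luminescence, 10 min after addition. Cells: KB-V1 MDR subline, 72 h at 37 degrees C with compound. Analysis: corrected, normalized data fitted to concentration-effect curves.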
KB-3-1 cytotox: qHTS assay for MDR1-selective chemotherapeutics: Primary screen using the parental adenocarcinoma cell KB-3-1. KB-3-1 viability, CellTiter-Glo ATP luminescence, 72 h. Potency, µM (titrated, usually from 46.1 µM), usual class: cytotoxic. 1.4% of 400,000 active; also: nearly all actives have a fitted effect of over 60% in size
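KB-3-1 cells, DMEM (no phenol red) + 10% FBS; compound by pin transfer, 72 h, 37 °C. Readout: CellTiter-Glo luminescence after 10 min. Data normalized, curve-fitted.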
MCF10A rerep: A quantitative high throughput screen for small molecules that induce DNA re-replication in MCF 10a normal breast cells | MCF 10A DNA re-replication, Hoechst nuclear intensity, 48 h | Potency, µM (top dose mostly 46.1 µM), hits mostly activators | 2.9% of 350,000 active; also: nearly all actives have a fitted effect of over 50% in size
SW480 rerep: A quantitative high throughput screen for small molecules that induce DNA re-replication in SW480 colon adenocarcinoma cells | 1.8% of 340,000 active | Potency, µM (highest dose often 46.1 µM), hits mostly activators | SW480 DNA re-replication, Hoechst DNA content imaging, 48 h; also: nearly all actives have a fitted effect of over 55% in size
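250 cells/well; 23 nL cpd via pin tool; 48 hr, 37 C, 5% CO2; Hoechst 40 min; imager read of total nuclear intensity, ex 405/em 500-530 nm.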
ELG1 DNA repair: qHTS screen for small molecules that inhibit ELG1-dependent DNA repair in human embryonic kidney (HEK293T) cells expressing luciferase-tagged ELG1 | HEK293T ELG1-luciferase reporter, luminescence, 16 h; DNA damage induced by 5-fluorouridine | Potency, µM (titrated, usually from 46.1 µM), actives largely listed as inhibitors | 2.3% of 330,000 active | AID 504467, 2011; also: nearly all actives have a fitted effect of over 55% in size
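Reporter activity after DNA damage by 5-fluorouridine is monitored. Compound-treated cells incubate 16 hr at 37 °C, then ONE-Glo is added for 30 min before luminescence reading.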
Each line names hits and unclear results; the compound was inactive in the other large screens; ! = not active in a repeat. Calls follow the shape of the dose curve; as a rule, active = well fitted curve in the direction sought with a large enough effect; inconclusive = small, poorly fitted or top-dose-only effect, or another doubt; inactive = no such curve, though single readings can be large; an effect the other way counts as inactive or inconclusive.

Cc1cc([N+](=O)[O-])cc(/C=N\NC(=O)C2COc3ccccc3O2)c1O (centres undefined)	KB-3-1 cytotox inconclusive, SW480 rerep inconclusive, ELG1 DNA repair 21µM
Cc1cccc(-n2ccnc2SCC(=O)Nc2cccc3ccccc23)c1	none (no result: MCF10A rerep, SW480 rerep, ELG1 DNA repair)
O=C(NCc1cccnc1)c1ccc2c(=O)n(CCCN3CCCC3=O)c(=S)[nH]c2c1	none
O=S(=O)(c1cccc(F)c1)N1CCC(c2nc3ccccc3s2)CC1	none (no result: MCF10A rerep, SW480 rerep, ELG1 DNA repair)
c1ccc(Cn2nnc3c(N4CCC5(CC4)OCCO5)ncnc32)cc1	none
CCc1ccc(-n2c(C)cc(/C=N/NC(=O)OC)c2C)cc1	SW480 rerep inconclusive
CCn1c(C)c(C2=CCN(S(=O)(=O)c3ccc(C)cc3)CC2)c2ccccc21	KB-V1 MDR tox 16µM, KB-3-1 cytotox inconclusive, MCF10A rerep inconclusive
O=C(COC(=O)c1ccc([N+](=O)[O-])o1)Nc1nc2ccccc2s1	none
Cc1cc(Br)ccc1NCc1ccccn1	KB-V1 MDR tox inconclusive, MCF10A rerep 18µM, SW480 rerep 18µM, ELG1 DNA repair inconclusive
CCCN(CCC)CCCNC(=O)c1cc2c(=O)n(CC)c3ccccc3c2s1	KB-V1 MDR tox inconclusive, KB-3-1 cytotox 23µM, MCF10A rerep inconclusive, SW480 rerep inconclusive, ELG1 DNA repair inconclusive
O=C(c1cc2c(s1)-c1ccccc1S(=O)(=O)C2)N1CCN(Cc2ccccc2)CC1	KB-V1 MDR tox inconclusive, KB-3-1 cytotox inconclusive, ELG1 DNA repair 13µM
COc1ccc(C2=NN(C(=O)CSc3nc4ccccc4s3)C(c3ccc(OC)cc3)C2)cc1 (centres undefined)	KB-V1 MDR tox inconclusive
Cc1c(C(=O)NCc2cccc(Cl)c2)sc(=O)n1Cc1ccc(F)cc1	KB-V1 MDR tox inconclusive (no result: MCF10A rerep, SW480 rerep, ELG1 DNA repair)
CC(=O)N1c2ccc(S(=O)(=O)N3CCCC(C(=O)N4CCCC(C)C4)C3)cc2CC1C (centres undefined)	ELG1 DNA repair inconclusive
CCOc1cc(CNCCN2CCOCC2)ccc1OCc1ccccc1Cl	SW480 rerep 20.6µM
COc1ccccc1CC(=O)N1CCN(S(=O)(=O)c2cccs2)CC1	KB-V1 MDR tox inconclusive, MCF10A rerep inconclusive
COc1cc(OC)c(C#N)c(S(=O)(=O)Cc2ccccc2)c1	none
O=[N+]([O-])c1cc2ccccc2c(O)c1O	KB-V1 MDR tox inconclusive (no result: MCF10A rerep, SW480 rerep, ELG1 DNA repair)
COc1ccccc1-c1cc(C(F)(F)F)nc(N2CCCC2)n1	MCF10A rerep 25.9µM
O=C1/C(=C\c2cc([N+](=O)[O-])ccc2O)SC(=S)N1Cc1ccc(Cl)cc1	KB-V1 MDR tox 23.1µM, KB-3-1 cytotox inconclusive, MCF10A rerep inconclusive, ELG1 DNA repair 18.3µM
O=S(=O)(c1ccc(Cl)c(NC(=S)N/N=C/c2c(F)cccc2F)c1)N1CCOCC1	MCF10A rerep inconclusive, SW480 rerep inconclusive, ELG1 DNA repair inconclusive
CCCCNC(=O)c1ccc(NS(=O)(=O)c2ccccc2)cc1	KB-V1 MDR tox inconclusive
COc1cccc(C(=O)C2CCCN(C(=O)CCc3scnc3C)C2)c1 (centres undefined)	KB-V1 MDR tox inconclusive
Cc1ccc(-n2c(C3CC3c3ccc(Cl)cc3)n[nH]c2=S)cc1 (centres undefined)	KB-V1 MDR tox 21µM, MCF10A rerep inconclusive, SW480 rerep inconclusive
Cc1ccc(C(=O)Nc2nc(-c3ccccn3)cs2)s1	ELG1 DNA repair inconclusive
O=c1[nH]c(C2CCN(S(=O)(=O)c3ccc(S(=O)(=O)NC4CC4)cc3)CC2)nc2c1nnn2Cc1ccccc1	MCF10A rerep inconclusive, ELG1 DNA repair 18.3µM
CS(=O)(=O)N1CCc2cc(-c3csc(NC(=O)C(c4ccccc4)c4ccccc4)n3)ccc21	KB-V1 MDR tox inconclusive
Cc1onc(-c2ccccc2Cl)c1C(=O)NCc1nnnn1-c1ccc(F)cc1	none
Cc1ccn2c(NCc3ccccc3)c(-c3cccc(SC4CCCCC4)c3)nc2c1	KB-V1 MDR tox 20.6µM!, KB-3-1 cytotox inconclusive, MCF10A rerep 20.6µM, ELG1 DNA repair inconclusive
Cc1ccc(S(=O)(=O)N(C)C)cc1NC(=O)CSc1nc2ccccc2[nH]1	KB-V1 MDR tox 15µM, MCF10A rerep inconclusive
c1ccc2c(c1)[nH]c1c(N3CCC4(CC3)OCCO4)ncnc12	KB-V1 MDR tox inconclusive, MCF10A rerep inconclusive, ELG1 DNA repair 21µM
Cc1ccc(-c2csc(NC(=O)c3c(C)noc3C)n2)cc1	KB-V1 MDR tox inconclusive, MCF10A rerep inconclusive, SW480 rerep 1.6µM
COc1ccc(CC(=O)c2c(O)cc(O)cc2O)cc1OC	KB-V1 MDR tox inconclusive, KB-3-1 cytotox inconclusive, ELG1 DNA repair inconclusive
CCCNC(=O)CCn1c(-c2ccc(C)cc2)cc(C(=O)OCC)c1C	none
Cc1cc(-c2ccccc2)nc(Nc2nc3c(C)cccc3c(=O)[nH]2)n1	MCF10A rerep 9.2µM (no result: ELG1 DNA repair)
